Results from ChEMBL document CHEMBL1157539, “Thousands of chemical starting points for antimalarial lead identification” (Nature, 2010).

Test system: HepG2
Test: GSK_TCMDC: Percent inhibition of human HepG2 cell line. Test compounds present at 10uM.
Assay type: functional

Row | SMILES | Inhibition [%]
1 | COc1ccc(NC(=O)[C@H](CC(C)C)Nc2cc(C)nc(NCc3cccc(C)c3)n2)cc1.O=C(O)C(F)(F)F | 24
2 | CCOc1ccc(C=CC(=O)Nc2ccc3nc(N4CCN(C)CC4)cc(C)c3c2)cc1OC | 0
3 | CON=C1CCC(Cn2ccnc2)(c2ccc(Cl)cc2Cl)CC1 (configuration not stated) | 7
4 | CC(C)(C)c1ccc(NC(=O)c2ccc(CN3CCCN(Cc4cccc(O)c4)CC3)cc2)cc1.O=C(O)C(F)(F)F | 54
5 | COc1ccc(-c2ccc(NC(=O)c3cccc(C#N)c3)cc2)cc1CN1CCCN(C)CC1.O=C(O)C(F)(F)F | 26
6 | NS(=O)(=O)c1cccc(Br)c1 | 0
7 | Cc1ccccc1C1CCN(C2CCC(NC(=O)/C=C/c3c(F)ccc(F)c3F)CC2)CC1 (configuration not stated) | 37
8 | ON=C(c1nc2ccccc2[nH]1)c1nc2ccccc2[nH]1 | 36
9 | CN1CCC(Oc2ccc(CN3CC[C@H](NC(=O)c4cccc(C#N)c4)C3)c3ccccc23)C1.O=C(O)C(F)(F)F (some centres not stated) | 10
10 | Cc1ccc(-n2cc(CNCCCn3ccnc3)c(-c3cccc(C)c3)n2)cc1 | 9
11 | CCOc1cc(CNCCCCCCNCc2cc(OCC)c(OCC)c3ccccc23)c2ccccc2c1OCC.CS(=O)(=O)O | 100
12 | COc1ccc(CCNc2ccnc3cc(Cl)ccc23)cc1OC.Cl | 4
13 | CC(CCc1ccccc1)NCC(O)c1ccc2c(c1)S(=O)(=O)c1ccccc1N2 (configuration not stated) | 17
14 | CC(C)(C)CC(=O)Nc1ccc(Nc2cc(-c3ccncc3)cc3ncc(C(N)=O)cc23)cc1 | 5
15 | CC(C)C(NC(=O)Cc1cccc2ccccc12)C(=O)Nc1cccc(C#N)c1 (configuration not stated) | 0
16 | COc1ccc(C=NN=c2c3ccccc3[nH]c3ccccc23)c2ccccc12 | 9
17 | CN1CCC(NCc2ccc(-c3ccc(C(F)(F)F)cc3)cc2)CC1 | 54
18 | O=C(O)C(F)(F)F.O=c1cc(N2CCNCC2)c(Cl)nn1Cc1ccc(NS(=O)(=O)c2ccc(Oc3ccccc3)cc2)cc1 | 3
19 | Cc1cc(C)nc(-n2[nH]c(C)c(Cc3ccc(C(C)(C)C)cc3)c2=O)n1 | 0
20 | CCC(C)(C)C1CCc2[nH]c3ccccc3c(=O)c2C1 (configuration not stated) | 16
21 | Cl.NOCCCCOc1ccccc1 | 12
22 | CCN(CCO)CCCC(C)Nc1ccnc2cc(Cl)ccc12.O=S(=O)(O)O (configuration not stated) [HYDROXYCHLOROQUINE SULFATE] | 3
23 | Cc1cc(Nc2ccncc2)n2nc(C)c(-c3ccccc3Cl)c2n1 | 2
24 | O=C(C=Cc1ccc(Cl)c(Cl)c1)NCCCCCN1CCC(CCNC(=O)c2ccc3c(c2)OCO3)CC1 | 35
25 | COc1c(Br)cc(Br)cc1-c1ccc(CN2C3CCCC2CCC3)[nH]1.Cl | 42
26 | Cc1ccc(-c2cc3nc4c(c(NCCCn5ccnc5)n3n2)CCC4)cc1 | 22
27 | CCC(Cc1cnc2nc(N)nc(N)c2n1)c1ccc(C(=O)O)cc1 (configuration not stated) | 15
